We go through 40 molecules from the supplement of paper PMC9135407.

Molecules are shown by their SMILES. Counter-ions that a name gives are not always drawn.

For the assay, the system named is primary human hepatic stellate cells (donor 1). As to the kind of experiment: COL1A1 mRNA fold change vs DMSO (normalised to PSMB2); higher = more COL1A1 expression, active = hit call of the paper. To be noted: 48 h. As to the method:
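Secondary qRT-PCR screen in primary human HSCs (donor 1), 384-well plates, with compounds dispensed in quadruplicate and incubated for 48 h. Cells-to-CT lysates were used for multiplexed TaqMan qPCR of ACTA2 or COL1A1 with PSMB2 as reference. Fold changes versus DMSO come from a linear model (Ct_gene ~ Ct_PSMB2 + plate + chemical). A hit is defined as COL1A1 and ACTA2 FC <0.5 (FDR <0.05) with PSMB2 between 0.2 and 2.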
As for `C#CC1(O)CC[C@H]2[C@@H]3CCC4=CC(=O)CC[C@@H]4[C@H]3CC[C@@]21CC` (stereo not given in full) [Norgestrel] (21.3333 µM), the “COL1A1 mRNA fold change” value is 1.14 (inactive).
For `CNCCCC1c2ccccc2C=Cc2ccccc21` [Protryptyline hydrochloride] (22.2333 µM) the value was 0.548 (inactive).
As for `Cc1cccc(Nc2nc(-c3ccncc3)cs2)c1` (11.1 µM), the figure is 0.552 (inactive).
On to `CC#CCOC(=O)c1c(C)nc2sc3c(c2c1N)CCC(O)C3` (stereo not given) (33.3333 µM), for which the “COL1A1 mRNA fold change” value is 2.5 (inactive).
For `C[C@@H](CN1CCC(n2c(=O)[nH]c3cc(Cl)ccc32)CC1)NC(=O)c1ccc2ccccc2c1` (33.3333 µM), the “COL1A1 mRNA fold change” value was 0.19 (inactive).
Take `O=C(Nc1ncc(SCCN2CCCC2)s1)[C@]1(c2ccc(S(=O)(=O)C3CC3)cc2)C[C@H]1C1CCCCC1` (11.1 µM): the “COL1A1 mRNA fold change” value was 0.0203 (active).
For `COc1cc2ncn(-c3cc(OCc4ccccc4C(F)(F)F)c(C(N)=O)s3)c2cc1OC` (33.3333 µM) the value was 1.1 (inactive); for `Cn1cc(C2=C(c3ccc(Cl)cc3Cl)C(=O)NC2=O)c2ccccc21` (33.3333 µM), 2.59 (inactive).
For `Nc1ccc(C(=O)Nc2cccc(-c3nc(N4CCOCC4)c4oc5ncccc5c4n3)c2)cn1` (6.66667 µM) the value was 1.15 (inactive); for `O=C1NC(=O)/C(=C/c2ccc(-c3ccc(F)cc3O)o2)S1` (33.3333 µM), 0.115 (inactive); for `NS(=O)(=O)C#Cc1ccccc1` [Pifithrin->m] (33.3333 µM), 0.18 (inactive).
As for `O=C1Nc2ccccc2/C1=C1/Nc2ccccc2C1=O` [Indirubin] (63.5333 µM), the figure is 0.897 (inactive); as for `CC[C@]1(O)C[C@@H]2CN(CCc3c([nH]c4ccccc34)[C@@](C(=O)OC)(c3cc4c(cc3OC)N(C)[C@H]3[C@@](O)(C(=O)OC)[C@H](OC(C)=O)[C@]5(CC)C=CCN6CC[C@]43[C@@H]65)C2)C1` [Vinblastine sulfate] (33.3333 µM), 0.513 (inactive).
For the molecule `CCN(CC)CCNC(=O)c1c(C)[nH]c(/C=C2\C(=O)Nc3ccc(F)cc32)c1C` (6.66667 µM), the “COL1A1 mRNA fold change” value was 0.664 (inactive).
As for `CNc1nccc(-c2cccnc2Oc2cc(C(=O)Nc3cccc(C(F)(F)F)c3)ccc2C)n1` (33.3333 µM), the “COL1A1 mRNA fold change” value is 0.618 (inactive).
As for `Cc1ccc(S(=O)(=O)/C=C/C#N)cc1` (33.3333 µM), the figure is 0.394 (inactive); as for `Clc1ccc(C2(c3ccc(-c4cn[nH]c4)cc3)CCNCC2)cc1` (33.3333 µM), 0.285 (active).
As for `CCC/C=C\C=C/C(=O)N[C@@H](CC(N)=O)C(=O)NC(CC(N)=O)C(=O)N[C@@H](C(=O)N[C@H](CCCN)C(=O)N[C@@H](C(=O)N[C@@H](C(=O)N[C@@H](C(=O)N[C@H](C(=O)N[C@@H](Cc1ccccc1)C(=O)N[C@H](CCCN)C(=O)NC(C(=O)N[C@H](C(=O)NC(C(=O)NCC(=O)N[C@@H](CC(C)C)C(=O)N[C@H](C)C(=O)NC(C(=O)O)C1CCC(O)C(Cl)C1)C1CCC(O)CC1)[C@H](C)O)C1CCC(O)CC1)[C@H](C)O)C1CCC(O)CC1)C1CCC(O)CC1)[C@H](C)O)C1CCC(O)CC1` (stereo not given in full) (33.3333 µM), the “COL1A1 mRNA fold change” value is 1.59 (inactive).
For `CNCCCC12CCC(c3ccccc31)c1ccccc12` [Maprotiline hydrochloride] (33.3333 µM) the value was 0.0732 (active); for `CCN(CC)CCOc1ccc(Cc2ccccc2)cc1` [DPPE fumarate] (33.3333 µM), 0.51 (inactive).
For the molecule `CCCCCCCCCCCCC/C=C/[C@@H](O)[C@H](CO)N(C)C` [N,N-Dimethylsphingosine] (3.33333 µM), the “COL1A1 mRNA fold change” value is 0.928 (inactive).
For `CNCc1ccc(-c2cc(-c3nc(-c4ccc(S(=O)(=O)C(C)C)cc4)cnc3N)on2)cc1` (11.1 µM) the value was 0.0438 (inactive).
Take `c1cc(OCCN2CCCCC2)cc(-c2n[nH]c3ccc(-c4nnc[nH]4)cc23)c1` (33.3333 µM): the “COL1A1 mRNA fold change” value is 0.105 (active).
Turning to `CCCCCCCCc1ccc(CCC(N)(CO)CO)cc1` [Fingolimod (FTY720) HCl] (11.1 µM), the “COL1A1 mRNA fold change” value is 0.392 (inactive).
Regarding `Cc1ccc2c(c1)c1c3n2CCNC3CCC1` (stereo not given) [Pirlindole mesylate] (20.6667 µM), the “COL1A1 mRNA fold change” value was 0.473 (inactive).
As for `COC(=O)N[C@H](C(=O)N1CCC[C@H]1c1ncc(-c2ccc(-c3ccc(-c4cnc([C@@H]5CCCN5C(=O)[C@@H](NC(=O)OC)C(C)C)[nH]4)cc3)cc2)[nH]1)C(C)C` (33.3333 µM), the figure is 0.0176 (inactive); as for `[O-][S+](c1ccccc1)c1ccc2nnnn2n1` (stereo not given) (33.3333 µM), 0.0868 (inactive); as for `CN(C)C/C=C(/c1ccc(Br)cc1)c1cccnc1` [Zimelidine dihydrochloride] (11.1 µM), 2.1 (inactive).
For `Cc1cc(C(=O)Nc2cc(Nc3ccc4c(/C=C/c5ccccn5)n[nH]c4c3)ccc2F)n(C)n1` (33.3333 µM) the value was 0.363 (active); for `NC[C@@H]1O[C@H](C23CC4CC(CC(C4)C2)C3)Cc2c1ccc(O)c2O` (33.3333 µM), 0.136 (inactive).
For `CN1CCN(Cc2ccc(-c3cnc4[nH]cc(-c5ccc6[nH]ccc6c5)c4c3)cc2)CC1` (6.66667 µM) the value was 0.0518 (active); for `CCN1CCC(n2cc(CNc3cc(Cl)c4ncc(C#N)c(Nc5ccc(F)c(Cl)c5)c4c3)nn2)CC1` (33.3333 µM), 0.124 (inactive).
For `CC(C)c1ccc(C(=O)c2cccs2)c(SCCCCCCCCN(C)C)n1` (33.3333 µM), the “COL1A1 mRNA fold change” value was 0.429 (inactive).
As for `N=C(N)SCCc1ccc(OCc2ccc([N+](=O)[O-])cc2)cc1` [KB-R7943 mesylate] (33.3333 µM), the “COL1A1 mRNA fold change” value was 0.168 (active).
For `Cc1cc(Nc2cc(N3CCN(C)CC3)nc(/C=C/c3ccccc3)n2)n[nH]1` (11.1 µM) the value was 0.343 (inactive); for `CS(=O)(=O)CCNCc1ccc(-c2ccc3ncnc(Nc4ccc(OCc5cccc(F)c5)c(Cl)c4)c3c2)o1` (6.66667 µM), 1.41 (inactive).
As for `Cn1cc(CNCC2CCN(c3ncc(C(=O)NO)cn3)CC2)c2ccccc21` [Quisinostat] (33.3333 µM), the figure is 0.00578 (inactive); as for `CC1(C)CC(=O)c2c(C(F)(F)F)nn(-c3ccc(C(N)=O)c(N[C@H]4CC[C@H](OC(=O)CN)CC4)c3)c2C1` (33.3333 µM), 0.807 (inactive).
For `C#C[C@]1(O)CC[C@H]2[C@@H]3CCC4=Cc5oncc5C[C@]4(C)[C@H]3CC[C@@]21C` [Danazol] (33.3333 µM) the value was 0.0336 (active); for `C[C@@H](Oc1cc(-c2cnn(C3CCNCC3)c2)cnc1N)c1c(Cl)ccc(F)c1Cl` (11.1 µM), 0.235 (active).
